PfHsp90 set2 = reduces growth (ATP signal) of yeast expressing P. falciparum Hsp90; S. cerevisiae expressing PfHsp90, BacTiter-Glo ATP, 48 h; yeast lacking PDR1 and PDR3 efflux regulators; inhibition, % at 9.4 µM; 0.32% of 310,000 active; AID 504621;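 active means every replicate shows inhibition above about 80%, whatever the replicate mean, limit read from the data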
tim23-1 inh = growth inhibitors of tim23-1 mutant yeast | S. cerevisiae tim23-1 growth, BacTiter-Glo luminescence, 24 h | inhibition, % at 20 µM | 1.3% of 330,000 active;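 active means growth inhibition of the mutant yeast at or above 50%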;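 further: temperature-sensitive mutant grown at 25 °C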
tim10-1 inh = tim10-1 yeast growth inhibition; inhibition, % at 20 µM; S. cerevisiae tim10-1 ts strain growth, BacTiter-Glo, 24 h; 2.2% of 330,000 active;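 active means inhibition of at least 40%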;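 further: mutant grown at 25 °C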
TIM10 inh = inhibits growth of TIM10 yeast strain. S. cerevisiae TIM10 strain growth, BacTiter-Glo luminescence, 24 h. inhibition, % at 10 µM. 1.4% of 330,000 active;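 active means inhibition of 40% or more at the single tested concentration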;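 further: wild-type TIM10 isogenic control strain grown at permissive 25 °C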
NALP3 yeast inh = inhibitors of NALP3 inflammasome in yeast. inhibition, % at 10 µM. 0.39% of 330,000 active. Yeast reconstituted NLRP3/ASC/caspase-1, beta-gal luminescence, 24 h;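 active means inhibition of 50% or more; inactive means inhibition below 50%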
NALP1 inh = blocks the NALP1 inflammasome reconstituted in yeast; S. cerevisiae NALP1/ASC/caspase-1 growth, X-gal OD620, 72 h; inhibition, % at 10 µM; AID 2071; 0.61% of 280,000 active; in the data active means inhibition mostly above about 24%, no sharp cut-off; inactive means mostly below about 32%
tim10-1 conf = confirmation of tim10-1 mutant yeast growth inhibitors | 56% of 7,400 active | AID 463213 | inhibition, % at 20 µM | S. cerevisiae tim10-1 ts strain growth, BacTiter-Glo, 24 h | shares compounds with tim10-1 inh;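 active means inhibition of yeast growth at or above a set limit in either of two repeat tests at 20 µM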;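 further: tim10-1 mutant grown at permissive 25 °C to find synthetic lethal compounds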
Numbers stand for hits; – = inactive; · = no result shown; ! = not active in a repeat. This is a sample that favours compounds with a hit; in the whole collection about 4.1% have one here.

SMILES	PfHsp90 set2	tim23-1 inh	tim10-1 inh	TIM10 inh	NALP3 yeast inh	NALP1 inh	tim10-1 conf
O=C(NCC1COc2ccccc2O1)c1ccc(Br)s1 (centres undefined)	–	–	–	–	–	–	·
Cc1csc(N/N=C/c2ccc(O)c([N+](=O)[O-])c2)n1	·	–	50.5	–	–	–	33.0
CCC(C)C(=O)N1c2ccccc2C(=C2SC(C(=O)OC)=C(C(=O)OC)S2)C(=S)C1(C)C (centres undefined)	–	–	43.6	–	–	–	–
CSc1cccc(NC(=S)N2CCC(c3ccccc3)C2)c1 (centres undefined)	–	–	48	–	–	–	–
O=C(OCc1ccc(O)cc1)c1c(-c2ccsc2)oc2ccc(N3CCOCC3)cc12	–	–	–	–	–	–	·
CCc1sc(C(=O)NNC(=O)c2cncc(Br)c2)cc1C	–	–	–	–	–	·	·
CCn1nc(NC(=O)c2ccccc2)c2cc3cccc(C)c3nc21	–	–	45.8	–	–	–	31.7
COc1ccc(-n2cnnc2SCC(=O)N2CCN(c3ccccc3)CC2)cc1	–	–	–	–	–	–	·
O=C(Nc1ccc(N2CCN(C(=O)c3ccccc3F)CC2)cc1)c1cncc(Br)c1	–	–	46	–	–	–	31
Cc1ccc(-c2nc(N)sc2C)cc1	–	–	–	–	–	–	·
COCCN(C(=O)COC(=O)c1ccccc1Cc1ccccc1)c1c(N)n(Cc2ccccc2)c(=O)[nH]c1=O	–	–	–	–	–	·	·
O=C(O)CNC(=O)C1(NC(=O)OCc2ccccc2)CCCC1	–	·	·	·	·	·	·
CCN(CC(=O)NCc1ccc(Cl)cc1)C(=O)CSCC(=O)Nc1ccc(OC)cc1	–	–	–	–	–	·	·
CCOC(=O)c1ccc(N=c2scc(C)n2CC)cc1	–	–	43	–	–	–	–
CCc1cc(=O)oc2cc(OCC(=O)N3CCC[C@H]3C(=O)O)ccc12	–	–	–	–	–	–	·
COc1ccc(-c2nn(CCC#N)cc2C=C(C#N)C#N)cc1	–	–	–	–	–	·	·
CCC1=NN2C(=N)/C(=C\c3cccn3-c3ccc(OC)cc3)C(=O)N=C2S1	–	–	–	–	–	–	·
CCOC(=O)C1CCCN(C(=O)Cn2sc3nc(C)cc(C)c3c2=O)C1 (centres undefined)	–	–	41	–	–	–	–
O=C(Cc1ccccc1)N/N=C/c1ccc2cccc(O)c2n1	–	–	47	–	–	–	34
CCCC(=O)NC(=S)Nc1ccc(Cl)cn1	–	–	45	–	–	–	32
CN(C)CCNC(=O)c1ccc2c(=O)n(Cc3ccc(Cl)cc3)c(=S)[nH]c2c1	–	–	45.1	–	–	–	–
CC(C)(C)c1nn(-c2ccccc2)c2[nH]c(=O)c(CNCc3ccc4c(c3)OCO4)cc12	–	–	44	–	–	–	32
COC(=O)C1CC2(C(=O)OC)CC(C(=O)OC)(CC(C(=O)OC)C2=O)C1=O (centres undefined)	–	·	·	·	·	·	·
CCCN1C(=O)S/C(=C\c2ccc(N3CCOCC3)o2)C1=O	–	–	45	–	–	–	48
C=CCNC(=O)/C(C#N)=C/c1ccc(SC)cc1	–	–	–	–	–	–	·
SMILES	PfHsp90 set2	tim23-1 inh	tim10-1 inh	TIM10 inh	NALP3 yeast inh	NALP1 inh	tim10-1 conf
COc1ccc(Cl)cc1C(=O)Nc1ccc2c(c1)OCO2	·	–	46	–	–	–	35
COc1ccc(/C(N)=N/OC(=O)CCc2ccccc2)cc1OC	–	–	–	–	–	–	·
O=C(Cc1cccs1)N1CCN=C1SCc1ccccc1Cl	·	–	40	–	–	–	34
Cc1csc(=N)n1-c1ccc(Cl)cc1	–	–	48.3	–	–	–	–
NC(=O)C1CCN(c2nc(-c3ccccc3C(F)(F)F)cs2)CC1	·	–	–	–	–	·	·
COCCN(CC(=O)Nc1cccc(C)c1C)C(=O)C1CCN(S(=O)(=O)c2ccccc2)CC1	–	·	·	·	·	·	·
CCCN1C(=O)S/C(=C\c2ccc(N3CCOCC3)cc2C)C1=O	·	·	·	·	·	–	·
COC(=O)c1ccc(CSc2ncnc3sc(C)c(C)c23)o1	·	–	45.7	–	–	–	37.0
CCCNC(=S)N1CCN(c2nc(C)nc3sc4c(c23)CCCC4)CC1	–	–	43	–	–	–	–
CC(Oc1ccc(F)cc1)C(=O)Nc1cc(Cl)ccc1-n1cncn1 (centres undefined)	–	–	–	–	–	·	·
CN1C(C(=O)Nc2ccc(OC(F)(F)F)cc2)=CC(c2cccs2)=NS1(=O)=O	–	–	41	–	–	–	39
COC(=O)CN1C(=O)S/C(=C/c2ccc(N3CCCCC3)o2)C1=O	–	–	54	–	–	–	51
C/C(=N\NC(=O)CNC(=O)c1cccs1)c1ccc(Cl)c(Cl)c1	–	–	51	–	–	–	–
Cc1nn(-c2ccccc2)c(Cl)c1/C=N/NC(=O)OC(C)(C)C	–	–	44.4	–	–	–	–
Fc1ccc(NC(=S)Nc2cccc3ccccc23)cc1F	–	–	41.8	–	–	–	–
Cc1ccc(/C=C/C(=O)N2CC(C)CC(C)C2)o1 (centres undefined)	·	–	43.4	–	–	–	–
COCCOc1ccc(C(F)(F)F)cc1NC(=O)COC(=O)Cc1c[nH]c2ccccc12	–	–	–	–	–	·	·
COc1ccc2oc(C(=O)OCC(=O)NC3CCCCC3)c(C)c2c1	·	–	–	–	–	·	·
Cc1ccc(SCCC(=O)OC(C)C(=O)Nc2ccccc2)cc1 (centres undefined)	·	–	–	–	–	·	·
CCOc1c2ccc(C(=O)NCc3ccc4c(c3)OCO4)cc2nn1CC	–	–	–	–	–	–	·
CN(C)CCN(C(=O)c1cccc2ccccc12)c1nc2cc3c(cc2s1)OCO3	–	–	45.3	–	–	–	–
CC(C)=CC(=O)N1CCCC(N2CCN(c3ccc(F)cc3)CC2)C1 (centres undefined)	–	–	–	–	–	–	·
COc1cc(Cl)cc2c1Sc1ccccc1/C2=C/CCN(C)C	–	–	41.7	–	–	–	–
CCOc1ccc(NC2=C(OC)C(=O)c3ccccc3C2=O)cc1	–	–	44.3	–	–	–	–
O=C(/C(N=Nc1cccc(C(F)(F)F)c1)=C(/O)c1cccs1)C(F)(F)F	–	–	40.4	–	–	–	30.6
CC(C)C(=O)N1CCC2(CC1)Oc1ccc(Cl)cc1C(=O)C21CC(c2ccccc2)=NO1 (centres undefined)	·	–	53	–	–	–	–
CCCCOc1ccc(C(=O)NCC(=O)N2CCN(Cc3ccc4c(c3)OCO4)CC2)cc1	·	–	–	–	–	·	·
Cc1cc(OCC(=O)O/N=C(\N)c2ccccc2)ccc1Cl	–	·	·	·	·	–	·
